The record followed here is ChEMBL document CHEMBL1157539, “Thousands of chemical starting points for antimalarial lead identification” (Nature, 2010).

Holding throughout (format): functional
The test system of assay [1] is Plasmodium falciparum. As to the kind of experiment: GSK_TCMDC: Inhibition of Plasmodium falciparum 3D7 in whole red blood cells, using parasite LDH activity as an index of growth. Test compounds present at 2uM.
For assay [2], the system named is Plasmodium falciparum. As to the kind of experiment: GSK_TCMDC: Inhibition of Plasmodium falciparum Dd2 in whole red blood cells, using parasite LDH activity as an index of growth. Test compounds present at 2uM.
For a further assay, the system named is HepG2. As to the kind of experiment: GSK_TCMDC: Percent inhibition of human HepG2 cell line. Test compounds present at 10uM.

One may read the Inhibition as the relative decrease from the control value, in per cent. In the case of `Cc1cc(N2CCC(N(C)C)C2)nc(Nc2ccc(Cl)cc2)n1` (stereo not drawn), the results for the Inhibition in the assay on Plasmodium falciparum [1], in the assay with Plasmodium falciparum [2] and with HepG2 were 99%, 17% and 11%, respectively.

Turning to `C=CCOC(=O)N1CCC(CNCc2cccc(-c3ccc(-c4nc5cccc(C)c5[nH]4)s3)c2)C1.O=C(O)C(F)(F)F` (stereo not drawn), the figures for the Inhibition with Plasmodium falciparum [1], in the assay with Plasmodium falciparum [2] and in the assay with HepG2 were 100%, 82% and 11%, respectively.

With `O=C(/C=C/c1ccc(Cl)c(Cl)c1)NCCCCCN1CCC(c2c[nH]c3cc(O)ccc23)CC1`, the figures for the Inhibition with Plasmodium falciparum [1], in the assay with Plasmodium falciparum [2] and in the assay with HepG2 were 100%, 2% and 32%, respectively.

Regarding `NC(=O)c1cccc(C(=O)Nc2cccc(-c3cccc(-c4nc5cc(C(F)(F)F)ccc5[nH]4)c3)c2)c1`, the figures for the Inhibition with Plasmodium falciparum [1], with Plasmodium falciparum [2] and in the assay on HepG2 were 100%, 85% and 71%, respectively.

Consider `CCOC(=O)c1nc(-c2cccc(F)c2)[nH]c1N.Cl`, for which the Inhibition with Plasmodium falciparum [1] turned out to be 98%; with Plasmodium falciparum [2], 2%; with HepG2 it was 0%.

As to `C(=C(c1cccs1)c1cccs1)c1ccc(CNC2CCN(Cc3ccccc3)CC2)cc1.Cl`, the Inhibition in the assay on Plasmodium falciparum [1] turned out to be 98%; with Plasmodium falciparum [2] it was 21%; in the assay with HepG2, 40%.

Regarding `N#Cc1cccc(CNC(=O)c2cccc(Nc3ccnc4ccc(F)cc34)c2)c1.O=C(O)C(F)(F)F`, the values for the Inhibition in the assay with Plasmodium falciparum [1], with Plasmodium falciparum [2] and with HepG2 were 87%, 26% and 0%, respectively.

`COc1cc2nc(N3CCC(CNC(=O)c4ccc(-c5ccc(C#N)cc5C)cc4)CC3)nc(N)c2cc1OC`: the Inhibition in the assay with Plasmodium falciparum [1] is recorded as 100%; in the assay on Plasmodium falciparum [2], 99%; in the assay with HepG2, 28%.

As for `CN1CCN(CC(=O)Nc2ccc(-c3csc(-c4nc5ccccc5[nH]4)c3)cc2)CC1`, the Inhibition was 99% with Plasmodium falciparum [1], 46% in the assay with Plasmodium falciparum [2] and 6% in the assay with HepG2.

Take `c1cc(Nc2nccc(-c3cnn4ncccc34)n2)cc(-c2cnco2)c1`: the Inhibition in the assay on Plasmodium falciparum [1] worked out at 96%; in the assay on Plasmodium falciparum [2] it was 83%; in the assay with HepG2 it was 54%.

On to `CN(C)c1ccc(C=Cc2ccc3ccccc3n2)c(Cl)c1`, for which the figures for the Inhibition with Plasmodium falciparum [1], in the assay on Plasmodium falciparum [2] and with HepG2 were 94%, 95% and 59%, respectively.
